The record followed here is article PMC4242493, “Sequence specificity incompletely defines the genome-wide occupancy of Myc”.

In all, about 33,000 sequences were measured (“normalized occupancy”: median about 0.075, highest 2% from about 0.095 on). The entries come from a sample that favours the highest values as a whole.

MaxL homodimer, sequence (P61244 whole entry): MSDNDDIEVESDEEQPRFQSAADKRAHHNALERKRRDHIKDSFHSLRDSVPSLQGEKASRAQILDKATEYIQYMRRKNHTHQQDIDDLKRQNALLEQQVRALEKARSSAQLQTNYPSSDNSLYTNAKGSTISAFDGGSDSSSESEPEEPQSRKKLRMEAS

The assay deals with MaxL homodimer (Homo sapiens, UniProt P61244 1-160). As to the kind of experiment: universal protein-binding microarray (PBM); PBS-based mixture, 10 nM His-tagged protein dimer, 2% milk, 200 ng/uL BSA, 50 ng/uL salmon testes DNA, 0.02% TX-100; detection with Alexa 488 anti-His antibody;; high values mean tight binding. As to conditions: protein: recombinant; tags: C-terminal His-tag (pET21a); chain copies: 2; dsDNA, one strand shown. In short, it runs like this:
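Each 8-mer received a fluorescence intensity from GenePix 4400A scans of Agilent 4 x 44 K 'all 10-mer' universal arrays. Those arrays had been incubated with His-tagged protein dimer at 10 nM, and the bound protein was marked with a fluorophore-conjugated anti-His antibody at 10 ng/μL. Binding occupancy is the intensity scaled to that of the highest-ranked sequence word.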
For the sequence GAACACAA, the binding signal was found to be 0.0743 normalized occupancy. In the case of GATATGGC, the binding signal was 0.0846 normalized occupancy. As for CCTAAGGA, the binding signal worked out at 0.0757 normalized occupancy. The value for ATTGCGCG was 0.0747 normalized occupancy; that for ACCACGTC was 0.0945 normalized occupancy; that for CGTAATTC was 0.0757 normalized occupancy. On to ATGTGGCG, for which the binding signal came out at 0.0879 normalized occupancy. Turning to ACTGTTTC, the binding signal was 0.0744 normalized occupancy. ACGGCGTG: the binding signal worked out at 0.0958 normalized occupancy. For ATCTGATG, the binding signal worked out at 0.0779 normalized occupancy. As for AAGCGCGT, the binding signal amounted to 0.0758 normalized occupancy. To ATCATTCG belongs 0.0804 normalized occupancy. Consider ATGTGGTA, for which the binding signal was 0.0922 normalized occupancy. Regarding CACGCTTC, the binding signal was 0.098 normalized occupancy. To GGGCGTGA belongs 0.0932 normalized occupancy; to CGAGCGCA, 0.0729 normalized occupancy. Regarding ACATAGCA, the binding signal came out at 0.0807 normalized occupancy. Regarding GGATGCTA, the binding signal came to 0.0763 normalized occupancy.

CATGCATG: the binding signal was found to be 0.121 normalized occupancy.

Take CTCATGCC: the binding signal turned out to be 0.0954 normalized occupancy. As for TAGAGCTA, the binding signal turned out to be 0.0719 normalized occupancy. In the case of AGGTGGTG, the binding signal was 0.0873 normalized occupancy. Take AGCATGTG: the binding signal amounted to 0.164 normalized occupancy.

As for CGTAGCAG, the binding signal stood at 0.0734 normalized occupancy.

GCGTGGCA: the binding signal was 0.121 normalized occupancy.

Consider CATGTGGC, for which the binding signal turned out to be 0.165 normalized occupancy. As for CATGCGCA, the binding signal was found to be 0.125 normalized occupancy.

As for ATCATATG, the binding signal was 0.0972 normalized occupancy. The value for TAGATTGA was 0.0791 normalized occupancy; that for CACGTTCC was 0.096 normalized occupancy. Take AACGAGTG: the binding signal amounted to 0.0753 normalized occupancy. Take CCGTGAGG: the binding signal turned out to be 0.0784 normalized occupancy. For ATTGAGAG, the binding signal is 0.0765 normalized occupancy. On to GCGTGATA, for which the binding signal turned out to be 0.1 normalized occupancy. On to CATGCACA, for which the binding signal was 0.0961 normalized occupancy. To ACCTTTAA belongs 0.0744 normalized occupancy; to ACTCACTC, 0.0763 normalized occupancy. With CCCATACG, the binding signal turned out to be 0.0864 normalized occupancy. The value for AGAGCCGA was 0.0723 normalized occupancy; that for CGCGCGCA was 0.075 normalized occupancy; that for AGGCATTC was 0.0762 normalized occupancy.

For AGCGTGAA, the binding signal was 0.0854 normalized occupancy. To CGGCAGCC belongs 0.0724 normalized occupancy; to TCGTGGAA, 0.0835 normalized occupancy; to CCCATGAG, 0.0921 normalized occupancy. On to TGCCCAAA, for which the binding signal came to 0.0731 normalized occupancy. On to AACAGCGA, for which the binding signal worked out at 0.0748 normalized occupancy. The value for CCACGTGG was 0.971 normalized occupancy.

As for CGTGCGCC, the binding signal is 0.0922 normalized occupancy. Consider GCGCACGC, for which the binding signal was found to be 0.0964 normalized occupancy. Take CATAATTA: the binding signal came out at 0.0816 normalized occupancy. Turning to CACGCAAG, the binding signal is 0.0838 normalized occupancy. Consider GGGCATGA, for which the binding signal came out at 0.087 normalized occupancy. Consider AGAGCGTA, for which the binding signal was found to be 0.0758 normalized occupancy. With TTCATAAA, the binding signal was determined as 0.0768 normalized occupancy. Regarding ATCGCGTA, the binding signal worked out at 0.0764 normalized occupancy. ACGATCAA: the binding signal was 0.0748 normalized occupancy. Turning to ATATGTTA, the binding signal came out at 0.0924 normalized occupancy. Consider AAACGTGA, for which the binding signal was found to be 0.099 normalized occupancy. Turning to AAGCATAC, the binding signal came to 0.0751 normalized occupancy. Take TACCTTGA: the binding signal was 0.0849 normalized occupancy.

As for CACGTTAA, the binding signal was found to be 0.0921 normalized occupancy.

With ATTTACGC, the binding signal was determined as 0.0786 normalized occupancy. Take ACGCACCT: the binding signal amounted to 0.0799 normalized occupancy. GAGTGTAC: the binding signal stood at 0.0756 normalized occupancy. With CCACGCCC, the binding signal came to 0.0948 normalized occupancy. On to CACCTGGG, for which the binding signal came to 0.0841 normalized occupancy. TGAGTTAA: the binding signal was 0.078 normalized occupancy. Consider GACCAGCA, for which the binding signal stood at 0.0755 normalized occupancy. To GTTCTAGA belongs 0.0745 normalized occupancy; to GCATGCTA, 0.112 normalized occupancy. Regarding CAGGTGAC, the binding signal was 0.0878 normalized occupancy. With AGCATAAC, the binding signal is 0.0787 normalized occupancy. Consider GATGCGGC, for which the binding signal stood at 0.0788 normalized occupancy.

On to CGTGTGGA, for which the binding signal turned out to be 0.0865 normalized occupancy. With CTTGTGTA, the binding signal amounted to 0.0811 normalized occupancy. For GATGTGAA, the binding signal came to 0.0819 normalized occupancy. CCACACAA: the binding signal was determined as 0.0772 normalized occupancy. To ATGCTCCA belongs 0.0829 normalized occupancy; to GCCAACCC, 0.08 normalized occupancy.

Consider ACACGTGC, for which the binding signal amounted to 0.567 normalized occupancy.

As for AATGCATA, the binding signal stood at 0.0839 normalized occupancy.

Consider GCTCCCAC, for which the binding signal was 0.075 normalized occupancy. The value for ACAATGTA was 0.085 normalized occupancy; that for GTCCTCAC was 0.0765 normalized occupancy; that for AGCGCATA was 0.0757 normalized occupancy. The value for TAGCGTGA was 0.0905 normalized occupancy; that for CGCATCAG was 0.0761 normalized occupancy; that for ACTCTGAA was 0.0737 normalized occupancy.

For AGTCGTAT, the binding signal turned out to be 0.0756 normalized occupancy. Regarding ACGATTAG, the binding signal came to 0.0719 normalized occupancy. The value for CGCTAATC was 0.0771 normalized occupancy; that for AAGCGTTC was 0.0728 normalized occupancy; that for CCACATTA was 0.093 normalized occupancy. GGTTTGTA: the binding signal was 0.0749 normalized occupancy.

In the case of AATGCAGA, the binding signal came to 0.0752 normalized occupancy. As to GTGCTGAA, the binding signal amounted to 0.0776 normalized occupancy. For the sequence ACATGTGA, the binding signal was found to be 0.166 normalized occupancy.

As for GCACGCTA, the binding signal stood at 0.101 normalized occupancy. For CTTTGACC, the binding signal turned out to be 0.0868 normalized occupancy. Turning to AAACATGT, the binding signal came out at 0.0983 normalized occupancy. ACACACGC: the binding signal came out at 0.103 normalized occupancy. The value for AGCCAACA was 0.0808 normalized occupancy; that for AACCTAAC was 0.0728 normalized occupancy; that for AATGTTTA was 0.0748 normalized occupancy. The value for ATACACGC was 0.102 normalized occupancy; that for ATTCTACC was 0.0801 normalized occupancy; that for AGTTTTAT was 0.0775 normalized occupancy. As to CTCCCGCC, the binding signal came out at 0.0726 normalized occupancy. On to ACATGCAT, for which the binding signal was found to be 0.105 normalized occupancy. Turning to AGACAGAA, the binding signal worked out at 0.0751 normalized occupancy. To TCGTAAAA belongs 0.0794 normalized occupancy; to AACATGGG, 0.0935 normalized occupancy. Consider ATGTGGGC, for which the binding signal was found to be 0.0919 normalized occupancy. To GGATCGGA belongs 0.0725 normalized occupancy; to AGGTGCAC, 0.0767 normalized occupancy; to AAACGTGC, 0.101 normalized occupancy. Regarding AACATGTA, the binding signal was found to be 0.0923 normalized occupancy. With AATGAGGA, the binding signal worked out at 0.0838 normalized occupancy. For AGTAGTGG, the binding signal came to 0.0787 normalized occupancy. Take ATGCTATA: the binding signal turned out to be 0.0889 normalized occupancy.

Regarding GAATTACC, the binding signal came to 0.072 normalized occupancy.

For the sequence ACATGTTA, the binding signal was found to be 0.0993 normalized occupancy. For the sequence CCACGCAG, the binding signal amounted to 0.0904 normalized occupancy. As to AAATTGCA, the binding signal came out at 0.0733 normalized occupancy.

Regarding CCATATGC, the binding signal was found to be 0.1 normalized occupancy.

AAATGTAA: the binding signal amounted to 0.0834 normalized occupancy. To ATCATGGG belongs 0.0858 normalized occupancy. As for ATGAAGCA, the binding signal is 0.082 normalized occupancy. ACACGTCC: the binding signal was 0.08 normalized occupancy. To AATGCATG belongs 0.1 normalized occupancy; to CCATGTGC, 0.209 normalized occupancy; to AGTTGGTC, 0.0747 normalized occupancy.

On to AGAGATAA, for which the binding signal stood at 0.0771 normalized occupancy.

On to ACCTCATC, for which the binding signal amounted to 0.0736 normalized occupancy. With GTTTGGAA, the binding signal was found to be 0.0754 normalized occupancy. Consider CATGGGGA, for which the binding signal came to 0.1 normalized occupancy. For AGATAGGC, the binding signal was found to be 0.078 normalized occupancy. With AATGCGAC, the binding signal was 0.0782 normalized occupancy. To TATGCATA belongs 0.0811 normalized occupancy. As to AGCTCGTG, the binding signal stood at 0.0836 normalized occupancy.

With CCGCGCGC, the binding signal was found to be 0.0828 normalized occupancy.

Turning to ATTGATAA, the binding signal was 0.0774 normalized occupancy.

On to CATGGCAA, for which the binding signal is 0.0963 normalized occupancy. The value for ACAGATCT was 0.0745 normalized occupancy. The value for GGCATGGA was 0.0929 normalized occupancy; that for CATGCCAA was 0.0927 normalized occupancy; that for GTACTACA was 0.0864 normalized occupancy.

Consider AGACGTGG, for which the binding signal was 0.0819 normalized occupancy.

Take GCCATGAC: the binding signal was found to be 0.0739 normalized occupancy.

For ACTAACAA, the binding signal worked out at 0.0766 normalized occupancy. Regarding AACATCTC, the binding signal came to 0.0748 normalized occupancy. With ATACATGC, the binding signal stood at 0.104 normalized occupancy. CGCGCGCG: the binding signal is 0.0873 normalized occupancy. Consider GACCACCA, for which the binding signal was determined as 0.0803 normalized occupancy.

On to CCGTACAC, for which the binding signal turned out to be 0.0886 normalized occupancy. Take GTGTGATA: the binding signal was found to be 0.0856 normalized occupancy. The value for CAGCGCGC was 0.0795 normalized occupancy. On to AGCATGAT, for which the binding signal came to 0.107 normalized occupancy. Turning to GTCAAGGA, the binding signal is 0.0749 normalized occupancy.

Take ACGCCATA: the binding signal stood at 0.0812 normalized occupancy. The value for ATATGGCA was 0.098 normalized occupancy; that for CGCGACGA was 0.0728 normalized occupancy. As to CGTGCACG, the binding signal is 0.123 normalized occupancy. Regarding CTTTTTGA, the binding signal is 0.0761 normalized occupancy. For the sequence AAGCATGG, the binding signal worked out at 0.11 normalized occupancy. As to GTATGTTA, the binding signal came out at 0.0849 normalized occupancy.

With ATAACGTG, the binding signal was determined as 0.113 normalized occupancy.

Take CAATGTGA: the binding signal amounted to 0.0948 normalized occupancy. Turning to CAGATAAA, the binding signal came to 0.078 normalized occupancy.

For the sequence AAACTCAT, the binding signal turned out to be 0.0797 normalized occupancy.

Take GCACCTGC: the binding signal is 0.0846 normalized occupancy.

Turning to ACGTGTCA, the binding signal was 0.0923 normalized occupancy.
